The record followed here is PMC7819943, “Rice protein-binding microarrays: a tool to detect cis-acting elements near promoter regions in rice”.

Over roughly 68,000 sequences, “fluorescence intensity (a.u.)” has its median near 9,100; the highest 2% begin near 16,000. For the sample, the highest values were picked, then their nearest neighbours and some sequences at random.

Sequence of OsWRKY34 (Q0JBA9 entry or part of it): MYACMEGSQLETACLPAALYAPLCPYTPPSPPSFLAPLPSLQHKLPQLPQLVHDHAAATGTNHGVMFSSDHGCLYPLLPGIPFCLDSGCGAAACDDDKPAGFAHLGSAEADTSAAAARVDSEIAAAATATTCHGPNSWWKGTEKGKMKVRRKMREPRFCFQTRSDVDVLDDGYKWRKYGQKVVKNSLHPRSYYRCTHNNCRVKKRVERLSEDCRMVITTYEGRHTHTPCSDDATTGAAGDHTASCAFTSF

This assay concerns the target OsWRKY34 (Oryza sativa, UniProt Q0JBA9 1-250). The assay is described as follows: protein-binding microarray (RPBM); PBS, 2% BSA, 51.3 ng/ul salmon testes DNA, 50 uM zinc acetate, 200 nM TF, 25 C, 1 h; high values mean tight binding. To be noted: protein: recombinant; tags: N-terminal polyhistidine and DsRed monomer fusion (pET32a); label: CyDye5-dUTP incorporated in the synthesized complementary strand; 3' TTTTT single-stranded linker to array surface; dsDNA, one strand shown. The gist of the method:
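Polyhistidine-tagged DsRed fusions of transcription factors, joined at the N-terminus, were expressed in E. coli BL21-CodonPlus and isolated on Ni–NTA. They were incubated at 200 nM for 1 h at 25 °C on a custom Agilent array, double-stranded and BSA-blocked, in PBS with 2% BSA, salmon testes DNA and 50 µM zinc acetate. The binding signal is per-feature fluorescence intensity (arbitrary units) read on an Axon 4000B scanner after washing.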
Take “GGAGGTCGGTGGCCTCGGCGGTGGAGGTCGGGGTCGGGGACGGAGTCACCTAGTGCAG”: the binding signal was 16500 fluorescence intensity (a.u.).

In the case of “TACAAGCCCGTTGCCATCTCTACTCCGGCCTCCTAGTCCTCGGAGTCACCTAGTGCAG”, the binding signal is 9760 fluorescence intensity (a.u.).

For the sequence “CTTTTTTTTGATTTTTTTTATTTGTGGTTTGGATGTTTTTCGGAGTCACCTAGTGCAG”, the binding signal was 9280 fluorescence intensity (a.u.).

“CTGATGGTGTTGGTGATGGTGGTGCGGGTGCGGCAGTTGACGGAGTCACCTAGTGCAG”: the binding signal is 13200 fluorescence intensity (a.u.).

For “CCCTTTGTCCTGCAGTACGTTTTTCCTTGCATTTTTCTTTCGGAGTCACCTAGTGCAG”, the binding signal is 19700 fluorescence intensity (a.u.).

As for “TCCTACCTACAGCTATAGCTGCGTGCCGGGGTTGGGGCTGCGGAGTCACCTAGTGCAG”, the binding signal was 8750 fluorescence intensity (a.u.).

As to “TATTGTGTACTACATCTTTTATTATTTCTTTCAAATTTCACGGAGTCACCTAGTGCAG”, the binding signal is 10500 fluorescence intensity (a.u.).

With “GTTGTCATTGTCGCGTCGTCACCTCTGATTGCGTCATTCCCGGAGTCACCTAGTGCAG”, the binding signal was 16500 fluorescence intensity (a.u.).

For “CGGCGGTGGTCTCCGCCGTTGGATCTGGGCGTTGACTTGTCGGAGTCACCTAGTGCAG”, the binding signal was 9160 fluorescence intensity (a.u.).

For “GGTGTGTGCTGGCTATTTGTCAAAGATTATGTGGGTTTTTCGGAGTCACCTAGTGCAG”, the binding signal was 10400 fluorescence intensity (a.u.).

On to “AGTGTTTGGTTTGAGGAGGACTAGTGGGGTGGTTTTTTGACGGAGTCACCTAGTGCAG”, for which the binding signal is 13900 fluorescence intensity (a.u.).

Take “TGGAGGGGAGTGGGATCGCGATCACGGGTGGGGCGTCGGACGGAGTCACCTAGTGCAG”: the binding signal is 13100 fluorescence intensity (a.u.).

Consider “TTCCTTTTTCTATTTTTGGAATTTATTTTAATTTTTATTTCGGAGTCACCTAGTGCAG”, for which the binding signal was 8910 fluorescence intensity (a.u.).

Regarding “CCCCGCTCGCGGCCCGGTCGCGCCAAACATCGTCCGACTCCGGAGTCACCTAGTGCAG”, the binding signal was 9010 fluorescence intensity (a.u.).

In the case of “TCCACAACTGATTTTATTCCGACTTGTTTTTTTTTCTTTTCGGAGTCACCTAGTGCAG”, the binding signal is 10800 fluorescence intensity (a.u.).

As to “TTACTACTTCACCGTCTCTTTTTCTTCCTCAGCGCACAAACGGAGTCACCTAGTGCAG”, the binding signal is 9610 fluorescence intensity (a.u.).

As to “AGACGGAGGAGGACAAGGACATAGGGGAGGAGGGGCGAGGCGGAGTCACCTAGTGCAG”, the binding signal is 9530 fluorescence intensity (a.u.).

With “ATTTCTTTTTGTTGTGTTATCGTGTTGTTTCGTCACTAGTCGGAGTCACCTAGTGCAG”, the binding signal was 19600 fluorescence intensity (a.u.).

For the sequence “TTTTTCCGTGTGTGTCGTTTCGTTCTTGTTTGTTCGGGTCCGGAGTCACCTAGTGCAG”, the binding signal was 12400 fluorescence intensity (a.u.).

On to “GCCGTTTCTTCTTTCTTTTTTTTTTCCGTGTGTGTCGTTTCGGAGTCACCTAGTGCAG”, for which the binding signal is 16600 fluorescence intensity (a.u.).

On to “TTTTTCGTTTCCTTTCCGTGTTCTTTTTTTTTTCTTCCATCGGAGTCACCTAGTGCAG”, for which the binding signal is 10100 fluorescence intensity (a.u.).

As for “GTGGATTTTTTTTTTCTTTTCTTTTTTCGTTGTTATTTGTCGGAGTCACCTAGTGCAG”, the binding signal is 10600 fluorescence intensity (a.u.).

With “ATGTTGTCGTGTATCATTTGTTTTTCTTATGTTATTTTCTCGGAGTCACCTAGTGCAG”, the binding signal is 10700 fluorescence intensity (a.u.).

As to “ACACCTTCAATCGCTCTCTCATGAATTAACCGAACAAGACCGGAGTCACCTAGTGCAG”, the binding signal is 9340 fluorescence intensity (a.u.).

For “GTAGTAGGTAGCAGCAGTCTCAAACATGTCTTCTGAGTAGCGGAGTCACCTAGTGCAG”, the binding signal was 9420 fluorescence intensity (a.u.).

Take “CGTGTTCTTGCCTGCGTATATACGGTGTACGTACACACGTCGGAGTCACCTAGTGCAG”: the binding signal is 8870 fluorescence intensity (a.u.).

“AATTTTTTTTGGGGTTGCTGCTGTTTTTTTTGTGGAGGTTCGGAGTCACCTAGTGCAG”: the binding signal is 9450 fluorescence intensity (a.u.).

As to “AGATTTTGGGTGTGTTTGGTTGCTTGCATTGTTTTAGTCTCGGAGTCACCTAGTGCAG”, the binding signal is 9320 fluorescence intensity (a.u.).

“TATACTTGTTGGCTGCTGCTTTGTGTGTGGTGTGTTGTTTCGGAGTCACCTAGTGCAG”: the binding signal was 10400 fluorescence intensity (a.u.).

“GCTAGCTGCTGTCTTGTGTTGTGTTGTGTTGTGTGGCATGCGGAGTCACCTAGTGCAG”: the binding signal is 8220 fluorescence intensity (a.u.).

On to “AAGGGCAGAGGAGAGGAGTTGCAGTGTGGTGTGTGGCATGCGGAGTCACCTAGTGCAG”, for which the binding signal is 8870 fluorescence intensity (a.u.).

Regarding “GTGTGTTGGAGCTGCCGGTGTGTGGGTGGGGTTATTTTTTCGGAGTCACCTAGTGCAG”, the binding signal was 25100 fluorescence intensity (a.u.).

Turning to “TGGGTTGGGATTTGTGCTTGTTTTTTTTTTTTGTGCGTGTCGGAGTCACCTAGTGCAG”, the binding signal is 16600 fluorescence intensity (a.u.).

For the sequence “TTTTTTTTTTTTGTTGGGCTTGTGACTTGTGGGGTGTGCACGGAGTCACCTAGTGCAG”, the binding signal is 11600 fluorescence intensity (a.u.).

For the sequence “GGGGCTGCTTGGGCTTGTGTTGTTTTTTTGGCAGATGCATCGGAGTCACCTAGTGCAG”, the binding signal was 19100 fluorescence intensity (a.u.).

With “CTTTGCTTGGTTGCTTGTGTTGTGTGCTGTGCTGTGCAGTCGGAGTCACCTAGTGCAG”, the binding signal is 8220 fluorescence intensity (a.u.).

Take “AGAGCTTGTGTGGTGGTGGGGCATCAGTGTGTCAGTTGTGCGGAGTCACCTAGTGCAG”: the binding signal is 17100 fluorescence intensity (a.u.).

Take “TCTTGGCGCTGTCGGTGTGTGGGTGGCGTTATATTTTTTTCGGAGTCACCTAGTGCAG”: the binding signal was 9900 fluorescence intensity (a.u.).

Regarding “ACACTCAAACGACACTTCACGCATCTCTCCTGAAATCTTGCGGAGTCACCTAGTGCAG”, the binding signal is 8780 fluorescence intensity (a.u.).

On to “ACTTCAGATGTTTCTTGTTCCTACACTTCGCTGCTTCAGTCGGAGTCACCTAGTGCAG”, for which the binding signal was 11800 fluorescence intensity (a.u.).

“CTCCTCTCTCTCTCAGCTCACCACACCTCGAGTCGCCGCCCGGAGTCACCTAGTGCAG”: the binding signal was 8180 fluorescence intensity (a.u.).

Take “ACTGCTGTCTCCGCGTTACTCTACGCATGCATGCATGTATCGGAGTCACCTAGTGCAG”: the binding signal was 10000 fluorescence intensity (a.u.).
